# DAT uptake mod – changed human dopamine transporter uptake under cocaine IC80; 110,000 compounds, 1.3% hits; B-score at 10 µM; Q01959; LLC-PK1 hDAT cells, [14C]-dopamine uptake with cocaine IC80; actives deviate in either direction;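 active = Z score or B-score, a plate-position-corrected score, falls beyond the plate's 99.7% confidence bounds, in either direction; inactive = both scores lie inside the 99.7% bounds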;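 note: scored against the spread of the other compound wells on the same plate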
# PostGolgi yeast – growth inhibition of a yeast mutant, post-Golgi transport screen. post-Golgi transport phenotypic cell assay. inhibition, % at 10 µM. 98,000 compounds, 0.9% hits. AID 739;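 note: yeast cells grown in 1536-well plates; yeast grown about 18 h at 30C before absorbance read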
# PostGolgi ctrl – inhibits growth of the yeast control strain; efflux-deficient yeast background strain, growth absorbance A615, 16 h; inhibition, % at 10 µM; 98,000 compounds, 5% hits; AID 738
# Smad3 FoxH1 inh – inhibitors of human Smad3 transcription factor binding | P84022 | TR-FRET Smad3/Dy647-FoxH1 peptide binding, europium anti-His | inhibition, % at 25 µM | 88,000 compounds, 0.29% hits | AID 630;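 active = compounds that reduce the energy-transfer binding signal between the protein and its labelled peptide by more than half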;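 note: 0% = Smad3 plus labelled peptide maximal FRET and 100% = peptide-only background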
# TNAP act mid DEA – activates human TNAP at intermediate phosphate acceptor concentration | purified TNAP, CDP-star luminescence, 100 mM DEA, 30 min; hits give high values; scale: 0 levamisole-inhibited, 1 vehicle-only enzyme | 64,000 tested, under 10 active | P05186 | activation factor at 20 µM;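 active = activation factor of at least 2 at 20 µM, relative to controls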
# Cav32 inh – human Cav3.2 channel inhibition, primary screen. B-score at 10 µM. 100,000 compounds, 4% hits. AID 449739. Cav3.2-expressing cells, Fluo-4 calcium fluorescence FDSS; hits give low values;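 active = single-dose well whose peak fluorescence ratio is a statistical outlier from its plate by either plate-standardised score or position-corrected B-score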
# Numbers without * were called inactive; . = no result shown. Sampled rows, rich in hits. Any-hit rate of the full collection: about 8.7%. Cut-off read from the data, not from the text of the source, unless noted: active = inhibition above about 30%; inactive = the rest.
SMILES,DAT uptake mod,PostGolgi yeast,PostGolgi ctrl,Smad3 FoxH1 inh,TNAP act mid DEA,Cav32 inh
COc1ccc(Oc2c(C=O)c3ccccc3n2C)cc1,0.36,-12,6,.,.,-0.45
CN(C)S(=O)(=O)Oc1ccsc1C(=O)Nc1ccc(Cl)cc1,0.32,-2,4,.,.,-4.4*
CCn1c(SCC(=O)N2CCCC2)nc2ccccc2c1=O,-0.75,-5,12,3,0.9,0.052
O=C(C(c1ccccc1)c1ccccc1)N1CCN(Cc2ccc(Br)cc2)CC1,-1.3,9,51*,6,.,-1.9
CC(C)C(=O)Nc1ccc(NC(=O)c2cccnc2)cn1,-0.26,-2,-2,12,.,0.64
CC1(C)Nc2ccccc2N(CC(=O)N2CCCCC2)C1=O,1.4*,-3,8,.,1,0.43
O=C1C2C3C=CC(C3)C2C(=O)N1/N=C/c1cn(Cc2ccccc2)c2ccccc12 (stereo not given),0.57,5,32*,.,.,.
Cc1ccc(/C=C/C(O)=C2/C(=O)N(C)C3(C)CC2c2ccccc2O3)cc1 (stereo not given),-0.48,7,44*,.,.,-2.4
Cc1ccc(-n2c3c(cc(C(=O)O)c2=O)C(=O)CC(C)(C)C3)cc1,0.37,-7,9,4,1,0.5
CC(C)C1COC(c2cccc3ccccc23)=N1 (stereo not given),3*,.,.,.,.,0.28
CC(C)N(Cc1nc(-c2ccccc2)no1)C(=O)CCCN1C(=O)c2ccccc2C1=O,2.4*,-7,3,10,0.9,-1.8
Cc1ccc(C(=O)Oc2ccccc2C(=O)N2CCOCC2)cc1,-0.62,.,.,-18,.,0.94
COc1cc(/C=C/c2c([N+](=O)[O-])c(=O)n(C)c(=O)n2C)cc(OC)c1OC,-0.31,0,5,-16,.,0.032
CCC(C)(NC(=O)c1cccc(N2C(=O)CSC2c2ccccc2)c1)C(=O)Nc1ccccc1C (stereo not given),0.32,-8,8,.,.,-5.1*
CCc1ccccc1NC(=O)c1ccc(CN2CCC(Cc3ccccc3)CC2)cc1,-6.9*,0,7,.,.,-7.8*
COc1cc(C2N=C(c3ccccc3)NO2)cc(Br)c1O (stereo not given),2.6*,-6,14,9,0.9,-0.21
CCN(CCNC(=O)CS(=O)(=O)Cc1nc(-c2cccc(OC)c2)oc1C)c1ccccc1,-0.044,-5,13,7,0.9,-9*
CCCCCCSC1=C(C#N)C(c2ccccc2)CC(=O)N1 (stereo not given),0.084,36*,57*,3,0.9,-0.1
O=c1[nH]c2ccccc2nc1C(F)(F)C(F)F,-0.88,0,4,0,0.9,6.1e-07
CC1CCCN(c2nc3ccsc3c(=O)s2)C1 (stereo not given),-0.63,-6,22,7,1,-1.2
Cn1c(CCN2CCCCC2)nc2cc(NS(=O)(=O)c3ccc(F)cc3)ccc21,-0.55,7,1,9,1,0.18
Cc1ccc(C)c(Cn2c(CN(C)Cc3ccccc3)nc3c2c(=O)n(C)c(=O)n3C)c1,0.45,3,45*,-14,1,-5.2
O=C(NCc1ccc(C(F)(F)F)cc1)C1CC(c2cccc(F)c2)=NO1 (stereo not given),-0.93,.,.,.,.,-2.7*
Clc1ccc(SCc2cc(Cl)nc(-c3ccccc3)n2)cc1,0.77,.,.,.,.,-1.5
OCCN(CCO)c1ncnc2c1sc1nc(N3CCOCC3)c3c(c12)CCCC3,4.1*,-9,4,6,1,0.71
CC(C)NC(=O)CC(c1ccccc1)c1cc(Br)ccc1O (stereo not given),-2.3,9,14,1,.,-3.3
O=C(O)c1cc2c([nH]c1=O)CCCC2,0.71,11,18,-12,0.9,-0.38
COc1ccc(S(=O)(=O)N[C@H](C(=O)N2CC[C@@]3(O)CCCC[C@H]3C2)c2ccccc2)cc1,0.28,-3,5,11,1,0.68

# Bioassay records deposited in PubChem BioAssay by several laboratories.
